Screening data as filed in PubChem.
HT1080-NT tox: kills 2HG-producing HT-1080-NT fibrosarcoma cells; 360,000 tested, 1.6% active; AID 686970; Potency, µM (series often up to 46.1 µM), without a hit: at the highest dose activity, negative = less viability, actives largely listed as cytotoxic; HT-1080-NT fibrosarcoma viability, CellTiter-Glo ATP luminescence, 48 h;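 also: NT is the 2HG producing partner of a matched IDH1 knockdown line; 0% = DMSO-treated cells and -100% = media-only wells without cells; nearly all actives have a fitted effect of over 55% in size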
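Fibrosarcoma NT cells, 750 per well in 5% FBS RPMI, were exposed to compound for 48 hours. Viability: CellTiter-Glo luminescence.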
TGFb inhibitor: TGF-b pathway inhibition | HepG2 CAGA-GFP TGF-b/SMAD3 reporter, GFP fluorescence, 18 h; TGF-beta stimulated, 500 pg/mL final | 410,000 tested, 1.2% active | Potency, µM (top dose mostly 46.1 µM), inactives show at the highest dose activity, negative = inhibition, most hits filed as inhibitors | AID 588855; also: % is scaled to controls: 0 for no effect and ±100 for the full control effect; nearly all actives have a fitted effect of over 65% in size
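Inhibition was scored as loss of TGF-beta-induced (500 pg/mL final, 18 hours, 37 degrees C) GFP in HEPG2 cells carrying a CAGA-GFP reporter, in DMEM with 1% FBS. Well GFP was summed per cell; Activity was normalised to unstimulated and stimulated DMSO wells, then concentration-response fitting.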
S2 tox: cell viability loss in ATXN counter-screen. 400,000 tested, 0.49% active. Potency, µM (series often up to 56.7 µM), most hits filed as cytotoxic. AID 651635. S2 cells (HEK-293 line with an ATXN2-luciferase reporter) viability, CellTiter-Fluor protease fluorescence, 24 h; also: nearly all actives have a fitted effect of over 40% in size
HepG2 viability: HepG2 cytotoxicity, counter-screen for TGF-b inhibitors. HepG2 CAGA-GFP viability, ATP luminescence, 18 h. Potency, µM (series often up to 46.1 µM), for inactives: at the top dose activity change, negative = cytotoxicity, actives largely listed as cytotoxic. 410,000 tested, 0.76% active. AID 588856
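HepG2 CAGA-GFP cells (1000/well, DMEM with 1% FBS) received compound, then TGF-beta at 500 pg/mL final, and were incubated 18 hours at 37 degrees C. Viability was read by CellTiter-Glo luminescence. Media-only wells were set as complete cell-killing and DMSO as no toxicity.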
ATXN2 expr inh: ATXN2 expression inhibition; Potency, µM (highest dose often 57 µM), for inactives: at the top dose activity change, negative = inhibition, hits mostly inhibitors; 360,000 tested, 0.72% active; AID 1745845; HEK-293 ATXN2-luciferase reporter, luminescence, 24 h; also: % is scaled to controls: 0 for no effect and ±100 for the full control effect; nearly all actives have a fitted effect of over 55% in size
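ATXN2-luciferase reporter cells (luciferase flanked by upstream and downstream ATXN2 gene portions) were treated 24 h at 37 °C with compounds at up to 57 uM. SteadyGlo luminescence gave expression; GF-AFC fluorescence gave viability.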
HT1080 IDH1KD tx: toxicity to HT-1080 IDH1 knockdown cells (counter line); HT-1080 IDH1 knockdown viability, ATP luminescence, 48 h; Potency, µM (top dose mostly 46.1 µM), inactives show at the highest dose activity, negative = toxicity, actives largely listed as cytotoxic; 360,000 tested, 2% active;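 also: 0% = DMSO wells and -100% = cell-free medium wells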
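HT-1080-IDH1KD cells (IDH1 knocked down), 750/well in RPMI with 5% FBS, treated with compound 48 h at 37 degrees C. Viability by CellTiter-Glo luminescence, normalised to DMSO and no-cell wells; concentration-response curves classed.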
Numbers without * were called inactive; i = inactive; ? = inconclusive; nt = not tested or not shown. Only some compounds are listed: those with a hit (about 3.8% of all), similar ones and a draw of the others. Calls follow the shape of the dose curve; as a rule, active = well fitted curve in the direction sought with a large enough effect; inconclusive = small, poorly fitted or top-dose-only effect, or another doubt; inactive = no such curve, though single readings can be large; an effect the other way counts as inactive or inconclusive. Potency is read from the fitted curve at half-maximal effect.

SMILES	HT1080-NT tox	TGFb inhibitor	S2 tox	HepG2 viability	ATXN2 expr inh	HT1080 IDH1KD tx
COc1cc2c(NC3CCN(C)CC3)nc(N3CCCN(C)CC3)nc2cc1OCCCN1CCCCC1	nt	?	nt	8%	nt	nt
NNC(=O)c1[nH]c2ccc(Cl)cc2c1-c1ccccc1	?	?	i	-19%	-18%	?
COc1ccc(-c2ccc(C(=O)Nc3cccc(F)c3)c3occc23)c(C)c1	?	-3%	i	-17%	69%	?
CCOc1ccc(OCC)c(NC(=O)Cn2nc(CC)n3c(cc4sccc43)c2=O)c1	nt	?	nt	0%	nt	nt
Cc1ccc(C)c(N=Nc2nc3ccccc3n2C)c1	4µM*	?	?	-54%	-14%	7.9µM*
CCC(C)(C)c1ccc(OCCCC[n+]2ccccc2)c(C(C)(C)CC)c1	16µM*	?	i	-104%	?	?
FC(F)Sc1ccc(NC(=S)NC(c2ccccc2)c2ccccc2)cc1	?	5.6µM*	?	11µM*	nt	?
Cc1ccc(Cc2c(C)nc3nc(SCC(=O)NCc4ccco4)nn3c2C)cc1	?	-11%	?	-1%	-6%	2.6µM*
CCOC(=O)Cc1[nH]nc2c1C(c1cccc(OC)c1OC)C(C#N)=C(N)O2 (stereo not given)	1%	-2%	i	3%	-2%	4%
Cc1ccc2c(CN3CCCCC3)cc(=O)oc2c1C	4%	-8%	i	-28%	22%	0%
CCn1c([N+](=O)[O-])nc2c1c(=O)[nH]c(=O)n2C	18µM*	10µM*	nt	-126%	nt	21µM*
Cc1ccc(C)c(S(=O)(=O)NCc2nc(N3CCCC3)c3cc(Cl)ccc3n2)c1	nt	nt	i	nt	nt	nt
O=C(NCCOc1ccccc1)C1Nc2ccc(C(F)(F)F)cc2C2c3ccccc3CC12 (stereo not given)	?	?	i	16µM*	-37%	?
CNc1nc(SCc2ccccc2Cl)nc2c1CCCC2	?	?	i	-40%	-20%	33µM*
CCc1cc2cc(OC)c(OC)cc2c(Cc2ccccc2)n1	nt	nt	i	nt	21%	nt
Cc1cc(Nc2cccc(Br)c2)n2c(nc3ccccc32)c1C#N	nt	?	i	-26%	-5%	nt
COc1cc(N2C(=O)C=CC2=O)c(OC)cc1Cl	18µM*	11µM*	20µM*	-91%	?	?
O=C(/C=C/c1ccco1)Nc1ccc(Oc2ccc(Cl)cc2)cc1	5.8µM*	-17%	?	-22%	-27%	4.1µM*
O=C(CC1OC(=O)c2ccccc21)Nc1ccc(Cl)c(S(=O)(=O)N2CCCCC2)c1 (stereo not given)	-7%	0%	i	8.9µM*	-5%	-21%
